An excerpt weighted towards active compounds, which were near 2.5% of everything screened.
Mito fusion act – blocks mitochondrial division or promotes mitochondrial fusion. S. cerevisiae fusion-defective mutant growth rescue, CellTiterGlo 48 h. Potency, µM (series often up to 46.1 µM), for inactives: at the top dose growth rescue (activation), usual class: activators. hit rate 0.23% among 320,000. AID 485298; note: potency is the fitted concentration of half-maximal effect; % of control where 0% means no effect; nearly all actives have a fitted effect of over 45% in size
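S. cerevisiae fusion-defective temperature-sensitive mutants (e.g. fzo1-1, mgm1-5) grown 48 h at 37C in YPEG (ethanol/glycerol non-fermentable) medium with 23 nl compound per well; growth rescue read as CellTiterGlo luminescence.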
TDP-43 yeast inh – rescues yeast growth from TDP-43 toxicity | TDP-43 expressing yeast growth rescue, BacTiter-Glo, 24 h | Potency, µM (top dose mostly 46.1 µM), for the others: at the highest dose growth rescue (activation), most hits filed as activators | hit rate 1.8% among 410,000 | AID 652104; note: potency is the fitted concentration of half-maximal effect; % of control where 0% means no effect; nearly all actives have a fitted effect of over 50% in size
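Yeast expressing TDP-43 (pregrown in raffinose, seeded at OD600=0.02 in galactose medium) exposed to compounds 24 hr at 30 deg C. Growth read by BacTiter-Glo luminescence; rescue of toxicity appears as increased signal.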
CCT chaperon mod – modulators of cytosolic chaperonin (CCT/TRiC) activity | purified chaperonin ATPase assay, HTRF ADP detection, 30 min | hit rate 0.3% among 360,000 | activity change, % (no concentration beside the values), hits read low; in the data active = activity change below about -30%; note: % is set by controls: 0 for no effect and ±100 for the full control effect
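TRiC at 40 or 20 nM final (batch-dependent) in 30 mM Tris pH 7.4, 100 mM KCl, 5 mM MgCl2, 1 mM DTT, with compound at single 76 uM and 10 uM ATP, 30 min at 37 deg C. ADP detected by HTRF Transcreener, 665/615 ratio.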
aSyn yeast inh – alpha-synuclein toxicity inhibition in yeast. Yeast expressing alpha-synuclein, growth rescue, BacTiter-Glo, 24 h. hit rate 0.14% among 370,000. AID 652106. Potency, µM (series often up to 46.1 µM), for the others: at the top dose growth rescue (activation), hits mostly activators; note: potency is the fitted concentration of half-maximal effect; % of control where 0% means no effect; nearly all actives have a fitted effect of over 65% in size
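Screening used galactose-induced yeast with toxic alpha-synuclein levels, exposed to compound for 24 hr at 30 deg C. Cell growth, read with BacTiter-Glo luminescence, gave the measured signal.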
Akt phos inh – Akt phosphorylation inhibition | Neuro2A IGF-stimulated pAkt S473 HTRF, 20 min; stronger effect = lower value | hit rate 0.32% among 360,000 | activity change, % for hits at 50 µM; in the data active = activity change below about -80%; inconclusive = mostly about -51% to -80%; note: % is set by controls: 0 for no effect and ±100 for the full control effect
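Neuro2A cells (4,500/well, DMEM with 0.5% FBS) were treated with compound at a single 50 µM final concentration, stimulated with 6 nM IGF for 20 min at 37 °C, and lysed. Phospho-Akt Ser473 was read by HTRF as 665/615 ratio ×10^4.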
Apoferritin bind – binds horse apoferritin like a general anesthetic | P02791 | apoferritin/1-aminoanthracene competitive binding, fluorescence | Potency, µM (doses to about 77.5 µM), inactives show at the top dose activity change, negative = displacement, most hits filed as inhibitors | hit rate 0.074% among 350,000 | AID 485281; note: potency is the fitted concentration of half-maximal effect; % is set by controls: 0 for no effect and ±100 for the full control effect; nearly all actives have a fitted effect of over 20% in size
Target sequence (P02791 2-175 limits assumed): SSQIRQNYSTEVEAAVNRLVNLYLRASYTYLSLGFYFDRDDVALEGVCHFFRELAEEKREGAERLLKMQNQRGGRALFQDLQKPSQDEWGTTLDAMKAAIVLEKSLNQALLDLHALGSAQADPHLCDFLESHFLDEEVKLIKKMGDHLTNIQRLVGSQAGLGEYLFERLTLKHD
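Concentration-response curves derived by four-parameter Hill fitting of normalized fluorescence, where compounds displaced 1-AMA from 10 uM horse apoferritin following a brief 10 min room-temperature incubation; propofol titration acted as positive control.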
Numbers without * were called inactive; i = inactive; ? = inconclusive; nt = not tested or not shown; [ ] = remark or other dose. Unless noted, calls come from the whole dose curve; as a rule, active = well fitted curve in the direction sought with a large enough effect; inconclusive = small, poorly fitted or top-dose-only effect, or another doubt; inactive = no such curve, though single readings can be large; an effect the other way counts as inactive or inconclusive.

SMILES	Mito fusion act	TDP-43 yeast inh	CCT chaperon mod	aSyn yeast inh	Akt phos inh	Apoferritin bind
CCOC(=O)C(=CNc1cccc(N)n1)C(=O)OCC	7.6%	15.5%	-1.8	2.4%	i	0.9%
COc1ccccc1-c1nnc2sc(COc3ccc(F)cc3)nn12	0.2%	11.2µM*	-2.0	3.9%	i	-23.6%
Cc1ccc(OCC(=O)NC(=S)Nc2ccccn2)c(Br)c1	-6.6%	-5.3%	-0.3	-9.3%	i	-14.1%
COc1cc(SC)ccc1C(=O)N1CCN(c2ccccc2F)CC1	8.0%	11.2µM*	-0.6	1.2%	i	-12.4%
O=C(COc1ccc(-c2nnco2)cc1)NC1CCCc2ccccc21 (stereo not drawn)	4.7%	20µM*	-1.2	1.3%	i	-13.4%
N#Cc1cc2c(nc1SCc1ccccc1)CCCCC2	2.0%	10.4%	-0.2	-7.4%	i	-10.5%
COc1ccc(-c2csc3ncnc(N4CCN(c5cccc(Cl)c5)CC4)c23)cc1	1.1%	3.1%	-9.3	6.8%	i	-7.3%
COC(=O)c1cc(C(=O)c2ccc(Cl)cc2Cl)cn1C	6.5%	11.2µM*	-0.6	-5.4%	i	?
Cc1ccc(C(=O)/C=C/c2ccc3c(c2)OCO3)o1	-6.0%	25.6%	0.8	-1.4%	i	43.8%
CCCCNC(=S)N(C)/N=C/c1c(F)cccc1F	-2.0%	?	-2.0	-14.3%	i	8.8%
CN(C)S(=O)(=O)c1ccc(NC(=O)c2ccc([N+](=O)[O-])cc2)cc1	-5.7%	4.4%	-1.7	-6.5%	i	-6.7%
Cc1nc2ccc(S(=O)(=O)N(C)CC(=O)Nc3ccc(Br)c(C)c3)cc2s1	nt	3.9%	nt	nt	nt	-13.0%
COc1ccc(Cl)cc1C1=CC(=O)C[C@H](c2ccc(F)cc2)C1	?	12.6µM*	1.7	1.6%	i	nt
COc1ccc(N2CCN(C(=O)c3cnn(-c4ccc(OC)cc4)c3C3CCN(C(=O)OC(C)(C)C)CC3)CC2)cc1	nt	11.8%	nt	nt	nt	-4.5%
O=C(Nc1ccc(Oc2ccccc2)cc1)C1CCN(c2ncccn2)CC1	-3.8%	0.0%	0.8	-0.2%	i	-10.6%
CC(C)c1ccc(-c2c(C#N)c(N)nc(SCC(=O)N3CCCCCC3)c2C#N)cc1	0.7%	1.6%	0.0	-5.2%	-123.6%*	-8.8%
CCN(CC)c1ccc(CNc2nc3ccccc3n2CCN2CCOCC2)cc1	-10.8%	-18.8%	3.5	1.0%	i	-14.3%
N#Cc1cn(CCOc2ccc(F)cc2)c2ccccc12	1.7%	20µM*	-3.5	27.5%	-116.7%*	-3.1%
O=S(=O)(Nc1cccc2ccccc12)c1ccccc1	8.5%	2.0%	0.5	15.9%	i	-0.6%
N#Cc1cccc(C(=O)OCC(=O)NC(=O)NC2CCCCC2)c1	-1.9%	4.8%	-42.2*	3.9%	i	nt
O=C(CN1CCCc2ccccc21)NCCc1ccc(Cl)cc1	-2.9%	14.1µM*	-6.7	5.0%	i	?
Cc1nn(Cc2ccc(Cl)c(Cl)c2)c(C)c1NC(=O)c1cc(-c2ccco2)on1	-2.0%	-6.9%	-0.5	10.2%	i	?
CN(C)c1ccc(/C=C/c2nc3ccccc3s2)cc1Cl	nt	nt	nt	15.6%	nt	nt
Cc1ccc(C)c(NC(=O)Cn2nnc(-c3ccc(N4CCOCC4)cc3)n2)c1	-9.3%	2.8%	-78.5*	-7.7%	i	-5.1%
O=C(NC(=S)NCc1ccccc1)c1cccs1	-8.9%	12.6µM*	0.1	-13.4%	i	-19.7%
SMILES	Mito fusion act	TDP-43 yeast inh	CCT chaperon mod	aSyn yeast inh	Akt phos inh	Apoferritin bind
O=C(NC1CC1)C1=NOC(CNc2ncc(C(F)(F)F)cc2Cl)C1 (stereo not drawn)	-1.9%	9.1%	-0.8	-2.8%	i	-8.6%
COc1oc(=O)c2cc(N)ccc2c1Cl	nt	nt	nt	nt	nt	67.5%
Cc1ccc(Nc2ncnc(Cl)c2N)cc1	nt	35.5µM*	-0.1	3.5%	i	nt
Cc1ccc(-n2c(C)cc(C(=O)CSc3nnnn3C)c2C)cc1	28.1%	31.6µM*	1.1	0.5%	i	-13.0%
NC1=NC(=O)/C(=C\c2ccc(-c3ccccc3[N+](=O)[O-])o2)S1	nt	nt	nt	-1.6%	nt	nt
Nc1ccc(O)c2c1C(=O)c1ccccc1C2=O	-8.1%	-6.2%	-6.5	-1.5%	i	-13.8%
Cc1ccc(CNC(=O)c2cc3c(=O)n(C)c4ccccc4c3n2C)cc1	1.3%	0.0%	-31.6*	3.1%	i	1.0%
O=c1c(O)cc(C2Oc3cc(O)cc(O)c3CC2O)cc2c(C3Oc4cc(O)cc(O)c4CC3O)cc(O)c(O)c12 (stereo not drawn)	nt	nt	nt	nt	nt	-14.6%
Cc1ccc(S(=O)(=O)NC(Cc2ccccc2)C(=O)NN)cc1 (stereo not drawn)	-0.4%	2.2%	0.8	-1.3%	i	-14.9%
Cn1c(SCc2ccc(C#N)cc2Cl)nc2ccccc21	7.2%	-5.0%	-35.9*	-0.1%	i	?
O=C(Nc1ccc(C2CC2(Cl)Cl)cc1)c1ccccc1Br (stereo not drawn)	14.1µM*	-23.9%	-0.4	-13.8%	i	-5.4%
O=C(Nc1ccc(Cl)cc1)C1Cc2c(-c3ccccc3)ccnc2O1 (stereo not drawn)	nt	35.5µM*	-0.4	?	i	nt
CSCC[C@H](NC(=O)[C@H](CC(C)C)NC(=O)[C@@H]1CCCN1C(=O)[C@H](Cc1ccccc1)NC(=O)[C@H](Cc1ccccc1)NC(=O)[C@H](CCC(N)=O)NC(=O)[C@H](CCC(N)=O)NC(=O)[C@@H]1CCCN1C(=O)[C@H](CCCCN)NC(=O)[C@@H]1CCCN1C(=O)[C@@H](N)CCCN=C(N)N)C(N)=O	nt	nt	nt	nt	nt	2.3%
Cc1ccc(-n2nc(C(=O)N(C)Cc3ccccc3)c3c4ccccc4n(C)c3c2=O)cc1	nt	10.2%	nt	nt	nt	-2.2%
CN(C)c1ccc(C(C[N+](=O)[O-])c2c(N)n(C)c(=O)n(C)c2=O)c(F)c1C#N (stereo not drawn)	-18.5%	-93.8%	-0.6	-68.7%	i	3.8%
Cc1ccc(-c2nc(N3CCN(S(=O)(=O)c4ccc(F)cc4)CC3)c3ccc(Cl)cc3n2)cc1	nt	nt	nt	-1.7%	nt	nt
Cc1cc2ccccn2c1C(=O)c1ccc(F)cc1	-2.7%	?	-0.2	5.5%	i	3.3%
c1ccc(-c2nnc(CSc3ccc4c(c3)OCCO4)o2)cc1	0.2%	12.6µM*	-0.2	7.0%	i	?
OC(c1ccccc1)c1nc(-c2ccc3c(c2)OCO3)cs1 (stereo not drawn)	nt	20µM*	1.1	11.2µM*	i	nt
Cc1cc(C(=O)OCC(=O)Nc2ccccc2C)c(C)o1	-2.4%	?	1.3	-6.7%	i	nt
CCOc1cc(CNc2ccc(O)cc2)ccc1OCc1ccc(Cl)cc1	nt	35.5µM*	nt	nt	nt	?
COc1ccc(C(OCCN2CCC[C@H](C(=O)O)C2)(c2ccc(OC)cc2)c2ccc(OC)cc2)cc1	nt	nt	nt	nt	nt	-7.2%
COc1ccc(-n2nc(C(=O)Nc3ccc(C(C)=O)cc3)nc2-c2ccccc2)cc1	nt	22.4µM*	nt	nt	nt	-8.0%
CCN(CC)c1nc2c(S(=O)(=O)c3ccccc3)nnn2c2ccc(Cl)cc12	nt	12.6µM*	nt	nt	nt	?
Cc1cc(C)c(S(=O)(=O)NCCc2ccccc2)c(C)c1	?	3.9%	-0.4	20µM*	i	?
